In PubChem BioAssay (Tox21):
Where “and” joins values, the source holds several entries; their conditions need not be identical. Equal entries are not always repeated. Inconclusive results are not listed. Some compounds were tested as several samples or in several runs, with calls that do not always agree. Calls of active or inactive are those of the source. Unless noted, the call rests on the fitted dose curve; in most records, active means well fitted curve in the direction sought with a large enough effect in the repeat runs; inconclusive means weak or mixed curves; inactive means no such curve, though single readings can be large; an effect the other way counts as inactive or inconclusive.

How the values were obtained:
[1] = target: Luciferin 4-monooxygenase (Photinus pyralis) (UniProt P08659); assay: qHTS assay to identify small molecule inhibitors of firefly luciferase (AID 1224835); further: nearly all actives have a fitted effect of over 25% in size; further: potency means the concentration at half of the fitted maximal effect
Luciferin 4-monooxygenase (Photinus pyralis), sequence (P08659 whole entry, looked up): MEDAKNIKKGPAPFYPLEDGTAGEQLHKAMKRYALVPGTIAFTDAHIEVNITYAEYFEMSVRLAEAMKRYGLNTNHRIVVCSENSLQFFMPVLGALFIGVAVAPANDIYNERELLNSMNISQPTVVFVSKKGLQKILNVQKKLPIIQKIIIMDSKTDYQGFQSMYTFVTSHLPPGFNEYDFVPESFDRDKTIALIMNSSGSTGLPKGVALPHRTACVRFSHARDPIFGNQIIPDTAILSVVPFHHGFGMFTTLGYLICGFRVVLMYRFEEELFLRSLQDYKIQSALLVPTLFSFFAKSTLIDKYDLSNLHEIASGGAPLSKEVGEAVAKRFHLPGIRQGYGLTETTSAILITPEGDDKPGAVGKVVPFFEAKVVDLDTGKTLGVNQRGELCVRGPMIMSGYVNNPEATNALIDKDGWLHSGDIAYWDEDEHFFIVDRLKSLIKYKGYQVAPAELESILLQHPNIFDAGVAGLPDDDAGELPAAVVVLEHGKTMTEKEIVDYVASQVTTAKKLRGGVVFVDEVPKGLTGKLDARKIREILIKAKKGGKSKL
Outline: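 Biochemical qHTS: compounds run as interplate titrations against purified firefly enzyme, with D-luciferin and ATP each at its KM concentration. Light output recorded by CCD imaging.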

[2] = qHTS assay to identify small molecule agonists of the constitutive androstane receptor (CAR) signaling pathway - cell viability counter screen (AID 1224836); further: nearly all actives have a fitted effect of over 45% in size
Outline: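 Cell viability multiplexed with the CAR agonist screen: CellTiter-Fluor fluorescence after 23 hr at 37 C. HepG2-CYP2B6-hCAR cells got compounds at 15 concentrations with PK11195 at 0.75 uM final.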

[3] = qHTS assay to identify small molecule antagonists of the constitutive androstane receptor (CAR) signaling pathway - cell viability counter screen (AID 1224837); further: nearly all actives have a fitted effect of over 45% in size
Outline: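 HepG2 cells stably carrying hCAR and CYP2B6-2.2kb reporter, stimulated with 50 nM CITCO and compounds at 15 concentrations for 23 h at 37 C. Viability measured by CellTiter-Fluor fluorescence.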

[4] = qHTS assay to identify small molecule antagonists of the estrogen related receptor signaling pathway with the pleiotropic PPARgamma coactivator (PGC) from Tox21 10K library - cell viability counter screen (AID 1224840; active means well fitted cell-killing curve with a large enough effect in the repeat runs, not every such curve was filed as active; further: nearly all actives have a fitted effect of over 40% in size; further: potency means the concentration at half of the fitted maximal effect)
Outline: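 PGC/ERR cells (2,000/well) plated 6 h, then compound-treated for 17.5 h at 37 C. Viability measured by CellTiter-Fluor fluorescence after 30 min at 37 C, multiplexed with the pathway assay.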

[5] = target: Thyrotropin receptor (Homo sapiens) (UniProt P16473); assay: qHTS assay to identify small molecule agonists of the thyroid stimulating hormone receptor (TSHR) signaling pathway (AID 1224843; calls by dose curve; further: nearly all actives have a fitted effect of over 45% in size; further: potency means the concentration at half of the fitted maximal effect)
Thyrotropin receptor (Homo sapiens), sequence (P16473 whole entry, looked up): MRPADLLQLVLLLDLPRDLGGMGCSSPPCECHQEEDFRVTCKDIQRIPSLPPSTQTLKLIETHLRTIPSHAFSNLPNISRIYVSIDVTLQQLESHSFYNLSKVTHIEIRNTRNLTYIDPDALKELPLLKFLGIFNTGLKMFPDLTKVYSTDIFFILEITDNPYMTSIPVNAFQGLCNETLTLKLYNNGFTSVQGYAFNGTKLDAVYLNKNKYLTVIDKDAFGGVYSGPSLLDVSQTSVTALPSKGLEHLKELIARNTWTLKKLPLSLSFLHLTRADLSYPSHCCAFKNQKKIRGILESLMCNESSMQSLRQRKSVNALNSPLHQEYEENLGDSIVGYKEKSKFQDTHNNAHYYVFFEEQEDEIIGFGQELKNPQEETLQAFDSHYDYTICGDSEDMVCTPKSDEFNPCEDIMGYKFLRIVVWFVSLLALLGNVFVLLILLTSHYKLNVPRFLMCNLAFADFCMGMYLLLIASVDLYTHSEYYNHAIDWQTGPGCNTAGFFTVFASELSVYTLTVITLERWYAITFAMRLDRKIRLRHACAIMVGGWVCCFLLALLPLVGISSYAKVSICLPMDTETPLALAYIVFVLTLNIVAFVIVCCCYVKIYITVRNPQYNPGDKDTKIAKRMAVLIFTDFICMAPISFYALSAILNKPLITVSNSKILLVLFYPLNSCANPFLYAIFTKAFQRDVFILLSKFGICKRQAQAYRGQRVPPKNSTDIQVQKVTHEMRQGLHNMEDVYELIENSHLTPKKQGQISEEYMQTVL
Outline: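 Steps: seed 800 TSHR-HEK293 cells per well; add test compound and hold 30 min at ambient temperature; dispense cAMP-d2 then anti-cAMP cryptate; incubate 1 h at ambient; measure fluorescence intensity.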

[6] = qHTS assay to identify small molecule agonists of the hypoxia (HIF-1) signaling pathway - cell viability counter screen (AID 1224844; calls by dose curve; further: nearly all actives have a fitted effect of over 50% in size; further: potency means the concentration at half of the fitted maximal effect)
Outline: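 HRE-bla ME-180 cells, 2,000/well in 0.5% dialyzed FBS medium, treated 17 h at 37C with compounds. Viability read in the same wells as the bla reporter, by CellTiter-Glo luminescence after 30 min at room temperature.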

[7] = qHTS assay to identify small molecule agonists of H2AX (AID 1224845; active means well fitted activation curve with a large enough effect in the signal ratio in the repeat runs, not every such curve was filed as active; the % refers to the signal ratio; further: potency means the concentration at half of the fitted maximal effect)
Outline: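 Wild-type CHO-K1 cells, plated overnight, exposed 3hr at 37C to 15 concentrations (0.76% DMSO final). Lysed, then HTRF anti-pH2AX (S139) cryptate and anti-H2AX-d2 antibodies, 24 hr room temperature; 665/620 nm emission read.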

[8] = qHTS assay to identify small molecule agonists of H2AX - cell viability counter screen (AID 1224847; calls by dose curve; further: nearly all actives have a fitted effect of over 30% in size; further: potency means the concentration at half of the fitted maximal effect; on activity change, negative = cytotoxicity: top concentration of the series differs between compounds)
Outline: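 Counter-screen for viability: CellTiter-Glo ATP luminescence read after 3 h compound treatment (15-point titration, 0.76% DMSO final) of CHO-K1 cells at 37C, with 30 min room-temperature reagent incubation.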

[9] = qHTS RealTime-Glo MT Cell Viability Assay in HepG2 cells - 24 hour (AID 1224867); further: nearly all actives have a fitted effect of over 50% in size; further: potency means the concentration at half of the fitted maximal effect
Outline: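 HepG2 cells were seeded at 600 cells/well together with NanoLuc luciferase and a cell-permeant prosubstrate, preincubated 5 h at 37 C/5% CO2, then pin-dosed with compounds in DMSO. Nonlytic luminescence from viable cells was read at each time point.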

[10] = qHTS RealTime-Glo MT Cell Viability Assay in HEK293 cells - 32 hour (AID 1224868); further: nearly all actives have a fitted effect of over 50% in size; further: potency means the concentration at half of the fitted maximal effect; on activity change, negative = cytotoxic: top concentration of the series differs between compounds
Outline: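 HEK293 cells were seeded at 600 cells/well together with NanoLuc luciferase and cell-permeant prosubstrate, preincubated 5 h at 37 C/5% CO2, then given compound in DMSO by pintool. Luminescence from viable-cell prosubstrate reduction was read repeatedly over 40 h.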

[11] = A CellTox Green Cytotoxicity Assay to monitor cytotoxicity in HEK293 cells - 0 hour (AID 1224869); further: nearly all actives have a fitted effect of over 50% in size
Outline: (§1)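 HEK293 cells, 600/well, were preincubated 5 hours and then exposed to compounds at 37 C for up to 40 hours. A cell-impermeant cyanine dye staining dead-cell DNA was read by fluorescence at 0, 8, 16, 24, 32 and 40 h time points.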

[12] = qHTS RealTime-Glo MT Cell Viability Assay in HepG2 cells - 40 hour (AID 1224870); further: nearly all actives have a fitted effect of over 50% in size; further: potency means the concentration at half of the fitted maximal effect
Outline: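 HepG2 cells (600/well) mixed with RealTime-Glo MT reagent, settled 5 h at 37 C/5% CO2 before compound addition. Nonlytic NanoLuc luminescence from viable-cell prosubstrate reduction read repeatedly during 40 h treatment at 37 C.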

[13] = A CellTox Green Cytotoxicity Assay to monitor cytotoxicity in HEK293 cells - 40 hour (AID 1224871); further: nearly all actives have a fitted effect of over 45% in size; further: potency means the concentration at half of the fitted maximal effect
Outline: as §1

[14] = target: Nuclear receptor subfamily 1 group I member 3 (Homo sapiens) (UniProt Q14994); assay: qHTS assay to identify small molecule antagonists of the constitutive androstane receptor (CAR) signaling pathway (AID 1224838); further: nearly all actives have a fitted effect of over 40% in size
Nuclear receptor subfamily 1 group I member 3 (Homo sapiens), sequence (Q14994 whole entry, looked up): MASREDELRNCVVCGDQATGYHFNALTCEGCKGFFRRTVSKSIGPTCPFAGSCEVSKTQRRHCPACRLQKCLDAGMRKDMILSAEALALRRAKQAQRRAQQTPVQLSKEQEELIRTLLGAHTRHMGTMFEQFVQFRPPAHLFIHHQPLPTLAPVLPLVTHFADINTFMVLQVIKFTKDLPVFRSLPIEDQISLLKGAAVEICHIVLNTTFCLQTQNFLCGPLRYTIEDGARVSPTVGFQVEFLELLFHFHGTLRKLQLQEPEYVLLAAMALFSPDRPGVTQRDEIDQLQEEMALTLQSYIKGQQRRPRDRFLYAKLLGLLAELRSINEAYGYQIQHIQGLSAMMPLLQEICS
Outline: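 HepG2 cells stably carrying hCAR and a CYP2B6-2.2kb luciferase reporter, seeded 4 hrs before compound (15 concentrations). Stimulated with 50 nM CITCO for 24 hr at 37 C. ONE-Glo luminescence read after 30 min at room temperature.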

[15] = target: Nuclear receptor subfamily 1 group I member 3 (Homo sapiens) (UniProt Q14994); assay: qHTS assay to identify small molecule agonists of the constitutive androstane receptor (CAR) signaling pathway (AID 1224839); further: nearly all actives have a fitted effect of over 15% in size
Outline: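 Luminescent ONE-Glo read-out after 24 hr, 37 C exposure of double-stable HepG2-CYP2B6-hCAR reporter cells to a 15-point compound series, in the presence of 0.75 uM PK11195 (final).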

[16] = qHTS assay to identify small molecule antagonists of the estrogen related receptor signaling pathway with the pleiotropic PPARgamma coactivator (PGC) from Tox21 10K library (AID 1224841; call rule not given here; further: potency means the concentration at half of the fitted maximal effect)
Outline: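 PGC/ERR cell line, 2,000 cells/well, pre-incubated 6 hours at 37 C, then exposed to compounds for 18 hours at 37 C; luciferase read with One-Glo luminescence after 30 min at room temperature.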

[17] = qHTS assay to identify small molecule agonists of the estrogen related receptor signaling pathway with the pleiotropic PPARgamma coactivator (PGC) from Tox21 10K library (AID 1224842); further: nearly all actives have a fitted effect of over 15% in size; further: potency means the concentration at half of the fitted maximal effect
Outline: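 PGC/ERR reporter cell line, 2,000 cells per well, incubated 6 h at 37 C before 23 nL compound in DMSO was added. After 18 h at 37 C, One-Glo luminescence read following 30 min at room temperature.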

[18] = qHTS assay to identify small molecule agonists of the estrogen related receptor (ERR) signaling pathway from Tox21 library (AID 1224849; calls by dose curve; further: nearly all actives have a fitted effect of over 15% in size); conditions: ERR reporter cell line, ONE-Glo luciferase, 18 h
Outline: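 ERR reporter cells (NTP line) pre-incubated 6 hours at 37 C, then exposed to compounds for 18 hours at 37 C. ONE-Glo luciferase luminescence was read after 30 minutes at room temperature.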

[19] = qHTS assay to identify small molecule agonists of the hypoxia (HIF-1) signaling pathway (AID 1224846; active means well fitted activation curve with a large enough effect in the signal ratio in the repeat runs, not every such curve was filed as active; the % refers to the signal ratio)
Outline: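 HRE-bla ME-180 beta-lactamase reporter cells in medium with 0.5% dialyzed FBS, pre-incubated 5 h then exposed to compounds 17 h at 37C, 5% CO2; reporter induction read with CCF4-AM FRET substrate.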

[20] = qHTS assay to identify small molecule antagonists of the estrogen related receptor (ERR) signaling pathway from Tox21 library (AID 1224848); further: nearly all actives have a fitted effect of over 50% in size; further: potency means the concentration at half of the fitted maximal effect
Outline: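 Luminescent reporter read-out (ONE-Glo) from NTP's ERR cell line after 18 h treatment at 37 C with DMSO-dissolved Tox21 compounds; cells pre-plated 6 h beforehand at 2,000 per well.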
On the % scale 0 is the no-effect control and ±100 the full control effect.

Cc1nc2n(c(=O)c1CCN1CCC(c3noc4cc(F)ccc34)CC1)CCCC2
inactive: Potency [1] | Potency [2] | Potency [3] | Potency [4] | Potency [5] | Potency [6] | Potency [7] | Potency [8] | Potency [9] | Potency [11] | Potency [12] | Potency [13]
active: Potency [10] 3.79 µM

CCCc1ccc(OCC(=O)N2CCN(C(=O)COc3ccc(CCC)cc3OC)CC2)c(OC)c1
active: Potency [16] 16.8 µM | Potency [10] 8.49 µM
inactive: Potency [1] | Potency [2] | Potency [14] | Potency [15] | Potency [17] | Potency [5] | Potency [7] | Potency [8] | activity change, positive = activation ([18]; at 42.5 µM (top of the series)) -21.5% | Potency [11] | Potency [12]

c1ccc(C(O[C@@H]2CCCN(CCc3ccc4c(c3)OCO4)C2)c2ccccc2)cc1
inactive: Potency [1] | Potency [2] | Potency [3] | Potency [6] | Potency [7] | Potency [19] | Potency [9] | Potency [12] | Potency [13]

Cc1c(C)c2c(c(C)c1O)CC[C@@](C)(CCC[C@H](C)CCC[C@H](C)CCCC(C)C)O2
inactive: Potency [1] | Potency [2] | Potency [3] | Potency [4] | Potency [6] | Potency [7] | Potency [19] | Potency [8] | Potency [9] | Potency [11] | Potency [12] | Potency [13]

O=C1CCc2cc(OCCCCc3nnnn3C3CCCCC3)ccc2N1
inactive: Potency [1] | Potency [2] | Potency [3] | Potency [4] | Potency [6] | Potency [7] | Potency [8] | Potency [9] | Potency [12] | Potency [13]

OC12N=C(c3ccccc3)SC1Cc1cc(Cl)ccc12 (configuration not stated)
inactive: Potency [2] | Potency [3] | Potency [16] | Potency [6] | Potency [7] | Potency [19] | Potency [20] | Potency [9] | Potency [11] | Potency [12] | Potency [13]
active: Potency [1] 35.6 µM | Potency [17] 8.63 µM | activity change, positive = activation ([18]; at 92.4 µM (top of the series)) 47.6%

CCCCCCCCCCCCCC[N+](C)(C)Cc1ccccc1
62.1 µM (active) and inactive: Potency [4]
inactive and 17.8 mM (active): Potency [6]
inactive: Potency [1] | Potency [14] | Potency [15] | Potency [7] | activity change, positive = activation ([18]; at 42.5 µM (top of the series)) -57.9% | activity change, positive = activation ([18]; at 92.4 µM (top of the series)) -69.7% | activity change, positive = activation ([18]; at 46.2 mM (top of the series)) -75.1% | Potency [11]
active: Potency [16] 31.1 µM and 11.9 µM and 15.8 mM | Potency [5] 43.9 µM | Potency [8] 25.7 µM and 49.2 µM | Potency [20] 9.84 µM and 10.6 µM and 11.2 mM | Potency [9] 44.3 µM and 10.7 µM and 17.8 mM | Potency [10] 3.52 µM and 3.01 µM and 2.82 mM | Potency [12] 22.2 µM and 9.52 µM and 15.8 mM | Potency [13] 24.9 µM and 19 µM and 15.8 mM

COC(=O)Nc1nc2ccc(C(=O)c3ccccc3)cc2[nH]1
inactive: Potency [2] | Potency [3] | Potency [14] | Potency [4] | Potency [5] | Potency [19] | Potency [8] | Potency [9] | Potency [11] | Potency [12] | Potency [13]
active: Potency [10] 0.848 µM

COC(=O)C1=C(C)NC(C)=C(C(=O)OCCN2CCN(C(c3ccccc3)c3ccccc3)CC2)C1c1cccc([N+](=O)[O-])c1 (configuration not stated)
inactive: Potency [1] | Potency [14] | Potency [15] | Potency [5] | Potency [8] | activity change, positive = activation ([18]; at 42.5 µM (top of the series)) -44.8% | Potency [13]
active: Potency [16] 9.44 µM | Potency [20] 11.9 µM

CCCCCC/C=C\CCCCCCCC(=O)O
inactive: Potency [2] | Potency [3] | Potency [14] | Potency [15] | Potency [4] | Potency [5] | Potency [7] | Potency [8] | Potency [9] | Potency [11] | Potency [12] | Potency [13]

O=C1CCc2ccc(OCCCCN3CCN(c4cccc(Cl)c4Cl)CC3)cc2N1
active: Potency [16] 11.9 µM | Potency [20] 11.9 µM | Potency [10] 10.7 µM
inactive: Potency [14] | Potency [15] | Potency [17] | Potency [7] | activity change, positive = activation ([18]; at 42.5 µM (top of the series)) -56% | Potency [11]

O=C(/C=C/c1ccc(O)c(O)c1)O[C@@H](C(=O)O)[C@@H](OC(=O)/C=C/c1ccc(O)c(O)c1)C(=O)O
inactive: Potency [2] | Potency [14] | Potency [15] | Potency [4] | Potency [6] | Potency [19] | Potency [8] | Potency [9] | Potency [10] | Potency [12] | Potency [13]

O=C(O)O
inactive: viability change, negative = cytotoxic [2] 1.44% [at 8.39 µM] | activity change, negative = cytotoxicity [3] -19.8% [at 8.39 µM] | viability change, negative = cytotoxic [4] -0.122% [at 8.39 µM] | activity, negative = inhibition [16] 259% [at 8.39 µM] | activation [5] 2.41% [at 8.39 µM] | activity change, negative = cytotoxicity [8] -9.67% [at 14 µM] | activity, negative = inhibition [20] 10.7% [at 8.39 µM] | activity change, positive = activation ([18]; at 8.39 µM (top of the series)) 5.47% | activity change, negative = cytotoxicity [9] 3.08% [at 6.97 µM] | cytotoxicity [11] 2.74% [at 6.97 µM] | activity change, negative = cytotoxic [12] 19% [at 6.97 µM] | cytotoxicity increase [13] 4.75% [at 6.97 µM]
active: Potency [7] 4.88 µM

S=C([S-])NCCNC(=S)[S-].S=C([S-])NCCNC(=S)[S-].[Mn+2].[Zn+2]
inactive: Potency [3] | Potency [4] | Potency [5] | Potency [6] | Potency [7] | Potency [19] | Potency [8] | Potency [9] | Potency [11] | Potency [12] | Potency [13]
active: Potency [1] 15.5 µM
